Compounds without any hit were thinned out: in the full panel of roughly 83,000, 20% have a hit.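 48-hour exposure, single concentration, 96-well plates; percent growth endpoint where 0 means no net growth. Active: below 10.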 A number with no mark means an inactive call. The source made the active and inactive calls.
Legend:
Experiment in all cases: NCI-60 one-dose screen, 48 h (100 = growth as untreated, 0 = no growth, -100 = all killed)
Conditions in all cases: 10 µM
RPMI-8226 leukemia = system: RPMI-8226 leukemia
OVCAR-8 ovarian = system: OVCAR-8 ovarian
OVCAR-5 ovarian = system: OVCAR-5 ovarian
OVCAR-4 ovarian = system: OVCAR-4 ovarian
SK-OV-3 ovarian = system: SK-OV-3 ovarian
IGROV1 ovarian = system: IGROV1 ovarian
OVCAR-3 ovarian = system: OVCAR-3 ovarian
HS 578T breast = system: HS 578T breast
NCI/ADR-RES ovarian = system: NCI/ADR-RES ovarian
T-47D breast = system: T-47D breast
BT-549 breast = system: BT-549 breast
MDA-MB-435 melanoma = system: MDA-MB-435 melanoma
SW-620 colon = system: SW-620 colon
MCF7 breast = system: MCF7 breast
HCT-116 colon = system: HCT-116 colon
HCC-2998 colon = system: HCC-2998 colon
KM12 colon = system: KM12 colon
MDA-MB-468 breast = system: MDA-MB-468 breast

`Cc1ccc(-c2cc(-c3cc4ccccc4nc3Cl)[nH]c(=S)n2)cc1` showed a growth (RPMI-8226 leukemia) of 64.6%, a growth (OVCAR-8 ovarian) of 68.2% and a growth (OVCAR-5 ovarian) of 87%. It also gave a growth (OVCAR-4 ovarian) of 80.6%, a growth (SK-OV-3 ovarian) of 74.2% and a growth (IGROV1 ovarian) of 58.7%. The growth (OVCAR-3 ovarian) was 68.4%, the growth (HS 578T breast) was 32.2% and the growth (NCI/ADR-RES ovarian) was 42%. For the same compound, the growth (T-47D breast) was 57.3%, the growth (BT-549 breast) was 7.67% (active) and the growth (MDA-MB-435 melanoma) was -1.81% (active). It also gave a growth (SW-620 colon) of 78.4%, a growth (MCF7 breast) of 47.5% and a growth (HCT-116 colon) of 64.5%. It also gave a growth (HCC-2998 colon) of 77.3%, a growth (KM12 colon) of 61.6% and a growth (MDA-MB-468 breast) of 11.7%.

For `O=C(Nc1ccc(OCC(=O)c2ccccc2)cc1)Nc1ccc(Cl)c(C(F)(F)F)c1`, the growth (RPMI-8226 leukemia) was 7.07% (active), the growth (OVCAR-8 ovarian) was 29.8% and the growth (OVCAR-5 ovarian) was 35.8%. For the same compound, the growth (OVCAR-4 ovarian) was 22.9%, the growth (SK-OV-3 ovarian) was 16.4% and the growth (IGROV1 ovarian) was 28.9%. For the same compound, the growth (OVCAR-3 ovarian) was 23.8%, the growth (HS 578T breast) was 9.19% (active) and the growth (NCI/ADR-RES ovarian) was 18.5%. The growth (T-47D breast) was 3.26% (active), the growth (BT-549 breast) was 33.7% and the growth (MDA-MB-435 melanoma) was -25.4% (active). The growth (MCF7 breast) was 35%, the growth (HCT-116 colon) was 29.6% and the growth (HCC-2998 colon) was 28.6%. The growth (KM12 colon) was 1.99% (active) and the growth (MDA-MB-468 breast) was -5.5% (active).

`Nc1cccnc1/C=N/NC(=S)NCCNC(=O)c1ccc(-n2nc(-c3ccccc3O)nc2-c2ccccc2O)cc1` was tested, and the growth (RPMI-8226 leukemia) was -3.08% (active), the growth (OVCAR-8 ovarian) was 14.6% and the growth (OVCAR-5 ovarian) was 26.3%. The growth (OVCAR-4 ovarian) was 22.1%, the growth (SK-OV-3 ovarian) was 17.1% and the growth (IGROV1 ovarian) was 12.5%. For the same compound, the growth (OVCAR-3 ovarian) was 39.6%, the growth (HS 578T breast) was 34.6% and the growth (T-47D breast) was 7.42% (active). The growth (BT-549 breast) was -5.4% (active), the growth (MDA-MB-435 melanoma) was 53.8% and the growth (SW-620 colon) was 58.5%. The growth (HCT-116 colon) was 7.1% (active), the growth (HCC-2998 colon) was -7.32% (active) and the growth (KM12 colon) was 11.6%. The growth (MDA-MB-468 breast) was -56.1% (active).

For `CNC(=O)c1cc(-c2ccc(NC(=O)Nc3ccc(C)cc3)cc2)nc2cccnc12`, the growth (RPMI-8226 leukemia) was 88.8%, the growth (OVCAR-8 ovarian) was 97.8% and the growth (OVCAR-5 ovarian) was 105%. For the same compound, the growth (OVCAR-4 ovarian) was 108%, the growth (SK-OV-3 ovarian) was 91.1% and the growth (IGROV1 ovarian) was 92.8%. The growth (OVCAR-3 ovarian) was 105%, the growth (HS 578T breast) was 106% and the growth (T-47D breast) was 89.6%. For the same compound, the growth (BT-549 breast) was 104%, the growth (MDA-MB-435 melanoma) was 109% and the growth (SW-620 colon) was 104%. It also gave a growth (MCF7 breast) of 45.6%, a growth (HCT-116 colon) of 89.7% and a growth (HCC-2998 colon) of 121%. For the same compound, the growth (KM12 colon) was 102%.

In the case of `O=C(c1ccc(Cl)cc1)C1[C@H](c2ccc(Br)cc2)[C@@H](c2ccccc2)NC12C(=O)Nc1ccc(Cl)cc12` (stereo not given in full), the growth (RPMI-8226 leukemia) is reported as -15.4% (active), the growth (OVCAR-8 ovarian) is reported as -55% (active) and the growth (OVCAR-5 ovarian) is reported as -89.5% (active). For the same compound, the growth (OVCAR-4 ovarian) was 3.2% (active), the growth (SK-OV-3 ovarian) was 11.5% and the growth (OVCAR-3 ovarian) was -88% (active). For the same compound, the growth (HS 578T breast) was -14% (active), the growth (NCI/ADR-RES ovarian) was -89.9% (active) and the growth (T-47D breast) was 8.01% (active). The growth (BT-549 breast) was -57.1% (active), the growth (MDA-MB-435 melanoma) was -84.9% (active) and the growth (SW-620 colon) was -76.4% (active). For the same compound, the growth (MCF7 breast) was -39.7% (active), the growth (HCT-116 colon) was 5.1% (active) and the growth (HCC-2998 colon) was -94.9% (active). The growth (KM12 colon) was -26.6% (active) and the growth (MDA-MB-468 breast) was -90% (active).

In the case of `O=C1NC(=NC23CC4CC(CC(C4)C2)C3)N/C1=C\c1ccc2ncccc2n1`, the growth (RPMI-8226 leukemia) is reported as -23.3% (active), the growth (OVCAR-8 ovarian) is reported as 2.33% (active) and the growth (OVCAR-5 ovarian) is reported as -40.4% (active). The growth (OVCAR-4 ovarian) was -24.7% (active), the growth (SK-OV-3 ovarian) was -10.5% (active) and the growth (OVCAR-3 ovarian) was -22.3% (active). For the same compound, the growth (HS 578T breast) was -24.3% (active), the growth (NCI/ADR-RES ovarian) was -21% (active) and the growth (T-47D breast) was -9.66% (active). For the same compound, the growth (BT-549 breast) was -81.3% (active), the growth (MDA-MB-435 melanoma) was -11.4% (active) and the growth (SW-620 colon) was 2.73% (active). The growth (MCF7 breast) was -19.4% (active), the growth (HCT-116 colon) was 17.9% and the growth (HCC-2998 colon) was 3.26% (active). The growth (KM12 colon) was -0.698% (active) and the growth (MDA-MB-468 breast) was -63% (active).

`CN1CCN(c2ccc(Nc3nc(NCCCNC(=O)c4ccccc4)c4sccc4n3)cc2)CC1` gave a growth (RPMI-8226 leukemia) of 14.8%, a growth (OVCAR-8 ovarian) of 55.9% and a growth (OVCAR-5 ovarian) of 88.4%. The growth (OVCAR-4 ovarian) was 77.9%, the growth (SK-OV-3 ovarian) was 113% and the growth (IGROV1 ovarian) was 94.9%. It also gave a growth (OVCAR-3 ovarian) of 78.5%, a growth (HS 578T breast) of 78.8% and a growth (T-47D breast) of 54.3%. It also gave a growth (BT-549 breast) of 138%, a growth (MDA-MB-435 melanoma) of 64.4% and a growth (SW-620 colon) of 60.6%. It also gave a growth (MCF7 breast) of 38.4%, a growth (HCT-116 colon) of 30.9% and a growth (HCC-2998 colon) of 83.2%. For the same compound, the growth (KM12 colon) was 54.4% and the growth (MDA-MB-468 breast) was 68.4%.

In the case of `CC(C)CCSc1nc(NC2CC2)c(C#N)c(-c2ccc(C(C)C)cc2)n1`, the growth (RPMI-8226 leukemia) is reported as 101%, the growth (OVCAR-8 ovarian) is reported as 110% and the growth (OVCAR-5 ovarian) is reported as 111%. It also gave a growth (OVCAR-4 ovarian) of 112%, a growth (SK-OV-3 ovarian) of 96.5% and a growth (OVCAR-3 ovarian) of 117%. The growth (HS 578T breast) was 108%, the growth (NCI/ADR-RES ovarian) was 108% and the growth (T-47D breast) was 100%. For the same compound, the growth (BT-549 breast) was 100%, the growth (MDA-MB-435 melanoma) was 112% and the growth (SW-620 colon) was 114%. It also gave a growth (MCF7 breast) of 97.9%, a growth (HCT-116 colon) of 108% and a growth (HCC-2998 colon) of 115%. For the same compound, the growth (KM12 colon) was 107%.

`CC(C)(C)Nc1nc2cc(Cl)c(Cl)cc2nc1S(C)(=O)=O` was tested, and the growth (RPMI-8226 leukemia) was 42.3%, the growth (OVCAR-8 ovarian) was 41.3% and the growth (OVCAR-5 ovarian) was 79.3%. For the same compound, the growth (OVCAR-4 ovarian) was -6.34% (active), the growth (SK-OV-3 ovarian) was 72.8% and the growth (IGROV1 ovarian) was 45.2%. The growth (OVCAR-3 ovarian) was -80.3% (active), the growth (HS 578T breast) was 56.8% and the growth (T-47D breast) was 31.3%. For the same compound, the growth (BT-549 breast) was -29.7% (active), the growth (MDA-MB-435 melanoma) was 44.6% and the growth (SW-620 colon) was -74.5% (active). The growth (MCF7 breast) was 58.8%, the growth (HCT-116 colon) was 13.1% and the growth (HCC-2998 colon) was 42.2%. It also gave a growth (KM12 colon) of 81.3%.

Source: PubChem BioAssay (NCI)
